# Counter-ions that a name gives are not always drawn.
# Experiments:
# Conditions in all cases: treatment time: 24 h
# [1] = test system: HepG2-ACTB-RAB5A; test: lowest phenotypically active concentration; higher = less potent
# Procedure, shortened: (§1)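 Four wells per concentration (0.3, 1, 3 or 9 µM) were treated for 24 h in each of fifteen gene-edited reporter lines from A549, HepG2 and WPMY1 cells, then imaged live. After normalising live-cell features to solvent control wells, deviation was defined as ≥3 of 4 wells lying past the 95th percentile of control Euclidean distances. Reproducibility was defined as a median replicate Pearson correlation above the 95th percentile of non-replicates. Both had to hold for phenotypic activity.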
# [2] = test system: HepG2-CANX-COX4; test: as above
# Procedure, shortened: as §1
# [3] = test system: HepG2-GM130-SQSTM1; test: as above
# Procedure, shortened: as §1
# [4] = test system: HepG2-TUBA1B-RELA; test: as above
# Procedure, shortened: as §1
# [5] = test system: WPMY1-ACTB-RAB5A; test: as above
# Procedure, shortened: as §1
# [6] = test system: WPMY1-CANX-COX4; test: as above
# Procedure, shortened: as §1
# [7] = test system: WPMY1-GM130-SQSTM1; test: as above
# Procedure, shortened: as §1
# [8] = test system: WPMY1-TP53BP1-CLTA; test: as above
# Procedure, shortened: as §1
# [9] = test system: WPMY1-TUBA1B-RELA; test: as above
# Procedure, shortened: as §1
# [10] = test system: WPMY1-ACTB-RAB5A; test: phenotypically active (imaging signature differs from DMSO and reproducible) at any of 0.3-9 uM (binary (1 = active, 0 = inactive)); higher = active
# Procedure, shortened: as §1
SMILES,lowest phenotypically active concentration [1] [µM],lowest phenotypically active concentration [2] [µM],lowest phenotypically active concentration [3] [µM],lowest phenotypically active concentration [4] [µM],lowest phenotypically active concentration [5] [µM],lowest phenotypically active concentration [6] [µM],lowest phenotypically active concentration [7] [µM],lowest phenotypically active concentration [8] [µM],lowest phenotypically active concentration [9] [µM],phenotypically active [10]
Cc1ccc(NC(=O)CCCCCC(=O)Nc2ccccc2N)cc1,1,9,3,9,9,3,9,3,9,1 (active)
Nc1nc(Cl)nc2c1ncn2[C@@H]1O[C@H](CO)[C@@H](O)[C@@H]1F [clofarabine],≤ 0.3,≤ 0.3,≤ 0.3,≤ 0.3,≤ 0.3,9,3,≤ 0.3,≤ 0.3,1 (active)
O=C(CCCCCN1C(=O)c2cccc3cccc(c23)C1=O)NO [Scriptaid],≤ 0.3,1,≤ 0.3,≤ 0.3,1,1,1,1,1,1 (active)
Nc1nc(S)c2[nH]cnc2n1 [thioguanine],9,1,1,1,1,1,1,9,9,1 (active)
COC(=O)Nc1nc2ccc(C(=O)c3cccs3)cc2[nH]1 [Nocodazole],≤ 0.3,≤ 0.3,≤ 0.3,≤ 0.3,≤ 0.3,≤ 0.3,≤ 0.3,≤ 0.3,≤ 0.3,1 (active)
COc1c(Nc2cc(C)[nH]n2)nc(Sc2ccc(S(=O)(=O)Cc3cccc([N+](=O)[O-])c3F)cc2F)nc1N1CCOCC1 [Centrinone],9,3,1,3,1,3,3,3,3,1 (active)
Cc1ccc(-n2nc(C(C)(C)C)cc2NC(=O)Nc2ccc(OCCN3CCOCC3)c3ccccc23)cc1,1,3,3,≤ 0.3,3,1,1,9,1,1 (active)
O=C(CCCCCCC(=O)Nc1cccnc1)NO [Pyroxamide],3,3,3,3,9,3,3,3,3,1 (active)
CN[C@H]1CC[C@@H](c2ccc(Cl)c(Cl)c2)c2ccccc21 [sertraline],3,9,3,3,3,3,3,3,3,1 (active)
COc1cc(OC2CCN(C)CC2)ccc1Nc1ncc2c(n1)n(C1CCCC1)c(=O)n2C,3,9,3,9,9,9,9,9,9,1 (active)
CCN(CC)c1ccc(/C=N/NC(=O)c2ccncc2)c(O)c1,≤ 0.3,≤ 0.3,≤ 0.3,1,≤ 0.3,≤ 0.3,≤ 0.3,≤ 0.3,1,1 (active)
C[C@@H](Oc1cc(-n2cnc3ccc(CN4CCN(C)CC4)cc32)sc1C(N)=O)c1ccccc1C(F)(F)F,≤ 0.3,≤ 0.3,≤ 0.3,≤ 0.3,≤ 0.3,3,≤ 0.3,≤ 0.3,≤ 0.3,1 (active)
Cc1cc(C)cc(C(=O)NOCCCCCC(=O)NO)c1,≤ 0.3,≤ 0.3,1,≤ 0.3,1,≤ 0.3,≤ 0.3,≤ 0.3,≤ 0.3,1 (active)
CNC(=O)c1ccccc1Sc1ccc2c(/C=C/c3ccccn3)n[nH]c2c1 [Axitinib],3,3,3,3,9,9,3,3,3,1 (active)
COc1ccc(N2C(=O)CSC2c2cccc(Br)c2)c(OC)c1 (stereo not given),9,3,9,9,3,3,3,3,3,1 (active)
COCC(=O)O[C@]1(CCN(C)CCCc2nc3ccccc3[nH]2)CCc2cc(F)ccc2[C@@H]1C(C)C [mibefradil],9,9,9,3,9,9,9,9,9,1 (active)
Nc1nc(Cl)nc2c1ncn2[C@H]1C[C@H](O)[C@@H](CO)O1 [cladribine],≤ 0.3,≤ 0.3,≤ 0.3,≤ 0.3,1,9,3,1,1,1 (active)
Cc1c[nH]c2nccc(Oc3c(F)cc(Nc4cc(Cl)nc(N)n4)cc3F)c12,≤ 0.3,≤ 0.3,≤ 0.3,≤ 0.3,≤ 0.3,≤ 0.3,≤ 0.3,1,≤ 0.3,1 (active)
Oc1cccc(Nc2ccnc3cc(-c4cccc(CN5CCOCC5)c4)sc23)c1 [LCB 03-0110 dihydrochloride],1,1,3,1,3,3,3,3,3,1 (active)
COc1ccc(C[C@H](N)C(=O)N[C@H]2[C@@H](O)[C@H](n3cnc4c(N(C)C)ncnc43)O[C@@H]2CO)cc1 [Puromycin dihydrochloride],≤ 0.3,≤ 0.3,≤ 0.3,≤ 0.3,≤ 0.3,1,≤ 0.3,1,1,1 (active)

SMILES,lowest phenotypically active concentration [1] [µM],lowest phenotypically active concentration [2] [µM],lowest phenotypically active concentration [3] [µM],lowest phenotypically active concentration [4] [µM],lowest phenotypically active concentration [5] [µM],lowest phenotypically active concentration [6] [µM],lowest phenotypically active concentration [7] [µM],lowest phenotypically active concentration [8] [µM],lowest phenotypically active concentration [9] [µM],phenotypically active [10]
C=CC(=O)Nc1cccc(CN2C(=O)N(c3c(Cl)c(OC)cc(OC)c3Cl)Cc3cnc(NCCCCN(CC)CC)nc32)c1 [FIIN 1 hydrochloride],≤ 0.3,3,≤ 0.3,≤ 0.3,≤ 0.3,1,≤ 0.3,≤ 0.3,1,1 (active)
COc1cc2nc(N3CCCN(C)CC3)nc(NC3CCN(Cc4ccccc4)CC3)c2cc1OC,≤ 0.3,1,≤ 0.3,≤ 0.3,1,1,≤ 0.3,1,1,1 (active)
CC(=C/[C@@H](C)C(=O)c1ccc(N(C)C)cc1)/C=C/C(=O)NO [Trichostatin A],≤ 0.3,≤ 0.3,≤ 0.3,≤ 0.3,≤ 0.3,≤ 0.3,≤ 0.3,≤ 0.3,≤ 0.3,1 (active)
Cc1ccc2nc(NCCN)c3ncc(C)n3c2c1,3,3,3,3,3,3,3,3,3,1 (active)
Clc1ccc(N/N=C(\c2ccccc2)c2ccccn2)nc1,≤ 0.3,≤ 0.3,1,≤ 0.3,1,1,1,1,1,1 (active)
Cc1ccc([N+](=O)[O-])cc1S(=O)(=O)N(C)/N=C/c1cnc2ccc(Br)cn12,≤ 0.3,≤ 0.3,≤ 0.3,≤ 0.3,≤ 0.3,≤ 0.3,≤ 0.3,≤ 0.3,≤ 0.3,1 (active)
COc1cccc(-c2cc(F)ccc2[C@H]2Cc3nc(N)nc(C)c3C(=O)N2)n1,≤ 0.3,≤ 0.3,≤ 0.3,≤ 0.3,≤ 0.3,≤ 0.3,≤ 0.3,≤ 0.3,≤ 0.3,1 (active)
CC(=O)NC1=NN(C(C)=O)C(C)(c2ccccc2)S1 (stereo not given),9,3,9,3,3,9,3,3,3,1 (active)
COc1cc(N2CCN(C)CC2)ccc1Nc1nccc(-c2cn(C)c3cnccc23)n1,3,1,1,1,1,≤ 0.3,1,1,1,1 (active)
CN1c2ccccc2C(=O)N2CCc3c([nH]c4ccccc34)[C@H]21 [Evodiamine],1,3,3,3,1,1,1,1,1,1 (active)
Oc1ccc(-c2nc(-c3ccc(F)cc3)c(-c3ccncc3)[nH]2)cc1,3,1,≤ 0.3,3,9,9,3,9,3,1 (active)
COc1ccc2[nH]c(C(=O)c3ccccc3)cc2c1,≤ 0.3,≤ 0.3,≤ 0.3,≤ 0.3,≤ 0.3,3,≤ 0.3,≤ 0.3,≤ 0.3,1 (active)
CC(=O)NCC(=O)N1[C@@H]2CC[C@H]1c1ccc(Nc3ncc(C(F)(F)F)c(NC4CCC4)n3)cc12,≤ 0.3,≤ 0.3,≤ 0.3,≤ 0.3,≤ 0.3,≤ 0.3,≤ 0.3,≤ 0.3,≤ 0.3,1 (active)
COc1cc(C(=O)N2CCC(N3CCN(C)CC3)CC2)ccc1Nc1ncc2c(n1)N(C)c1ccccc1C(=O)N2C,1,1,1,1,3,3,1,3,1,1 (active)
O=C1Cc2c([nH]c3ccc(Br)cc23)-c2ccccc2N1 [Kenpaullone],3,1,3,1,1,1,1,1,3,1 (active)
CCc1cccc(CC)c1NC(=O)N1Cc2[nH]nc(NC(=O)c3ccc(N4CCN(C)CC4)cc3)c2C1,≤ 0.3,≤ 0.3,≤ 0.3,≤ 0.3,1,1,1,1,1,1 (active)
C=CC(=O)N1CCC[C@@H](n2nc(-c3cccc(C(=O)Nc4ccc(C(C)C)c(C)c4)c3)c3c(N)ncnc32)C1,1,1,1,1,1,3,3,9,3,1 (active)
O=C1c2c(O)ccc(O)c2C(=O)c2c(NCCNCCO)ccc(NCCNCCO)c21 [mitoxantrone],≤ 0.3,≤ 0.3,≤ 0.3,≤ 0.3,≤ 0.3,≤ 0.3,≤ 0.3,≤ 0.3,≤ 0.3,1 (active)
C[C@@H]1COCCN1c1cc(C2(S(C)(=O)=O)CC2)nc(-c2cccc3[nH]ccc23)n1,≤ 0.3,1,1,1,≤ 0.3,≤ 0.3,1,1,3,1 (active)

# — the supplement of paper PMC7411054
